Compounds without any hit were thinned out: in the full panel of roughly 79,000, 15% have a hit. Calls of active or inactive are those of the source. Rule as the data show it: active = growth inhibition above about 70%; inactive = the rest.
How the values were obtained:
[1] = NCI Yeast Anticancer Drug Screen. Data for the rad52 strain (AID 147);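 also: 0% = growth of vehicle-treated control cultures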; conditions: S. cerevisiae rad52 mutant growth inhibition, hits give high values
In short: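 Yeast strain carrying a DNA damage repair alteration was exposed to test compounds. Growth inhibition was measured relative to vehicle-treated controls.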

[2] = NCI Yeast Anticancer Drug Screen. Data for the wt1 strain (AID 149);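 also: 0% = growth of vehicle-treated wt1 cultures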; conditions: S. cerevisiae wt1 strain (SPY 50644) growth inhibition, hits give high values
In short: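 Measured: growth of wt1 yeast under compound versus vehicle treatment, reported as inhibition.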

[3] = NCI Yeast Anticancer Drug Screen. Data for the rad50EPP+ strain (AID 151);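 also: 0% = growth of vehicle-treated control cultures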; conditions: S. cerevisiae rad50 mutant strain, hits give high values
In short: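 Yeast strain carrying rad50 alteration (rad50EPP+) exposed to compounds; growth inhibition measured relative to vehicle-treated controls.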

[4] = NCI Yeast Anticancer Drug Screen. Data for the mgt1 strain (AID 153); conditions: S. cerevisiae mgt1 mutant growth inhibition, hits give high values
In short: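 Yeast mgt1 strain (DNA repair/cell-cycle alteration panel) exposed to compounds; growth inhibition measured relative to vehicle-treated controls.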

[5] = NCI Yeast Anticancer Drug Screen. Data for the rad50 strain (AID 155);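 also: 0% = growth of vehicle-only cultures of the same strain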; conditions: S. cerevisiae rad50 strain growth inhibition, hits give high values
In short: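 Growth of the mutant yeast was measured after compound exposure and referenced to vehicle-treated cultures.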

[6] = NCI Yeast Anticancer Drug Screen. Data for the mec2-1 strain (AID 157); conditions: S. cerevisiae mec2-1 strain, hits give high values
In short: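 mec2-1 yeast strain, carrying an alteration in DNA damage repair or cell cycle control, was exposed to compounds; growth inhibition was measured relative to vehicle-treated controls.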

[7] = NCI Yeast Anticancer Drug Screen. Data for the rad14 strain (AID 159);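 also: 0% = growth of vehicle-treated control cultures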; conditions: S. cerevisiae rad14 strain growth inhibition, hits give high values
In short: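 Here, inhibition of yeast growth was measured after compound exposure, using a strain with a genetic defect in DNA damage repair and vehicle-treated cultures as the reference.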

[8] = NCI Yeast Anticancer Drug Screen. Data for the sgs1 mgt1 strain (AID 161);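 also: 0% = growth of cultures given vehicle only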; conditions: S. cerevisiae sgs1 mgt1 strain, hits give high values
In short: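 Compounds are added to genetically altered yeast, and growth is compared with cultures given vehicle alone to give percent inhibition.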

[9] = NCI Yeast Anticancer Drug Screen. Data for the CLN2oe strain (AID 163);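 also: 0% = growth of vehicle-only control cultures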; conditions: S. cerevisiae CLN2oe strain, hits give high values
In short: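 Yeast cells carrying a defined cell-cycle control alteration were exposed to test compounds. Growth inhibition was scored against vehicle-treated control cultures.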

[10] = NCI Yeast Anticancer Drug Screen. Data for the cln2 rad14 strain (AID 165);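 also: 0% = growth equal to vehicle treated cultures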; conditions: S. cerevisiae cln2 rad14 strain, hits give high values
In short: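 Yeast carrying cln2 and rad14 alterations (cell cycle control and DNA damage repair) were exposed to compounds. Growth inhibition was measured against vehicle-treated controls.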

[11] = NCI Yeast Anticancer Drug Screen. Data for the bub3 strain (AID 167); conditions: S. cerevisiae bub3 mutant strain, hits give high values
In short: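 Whole-cell yeast assay. The mutant strain was incubated with compounds, and growth inhibition was determined by comparison with vehicle-treated cells.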

[12] = NCI Yeast Anticancer Drug Screen. Data for the wt2 strain (AID 169);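 also: 0% = growth of vehicle-treated yeast cultures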; conditions: S. cerevisiae wt2 strain growth inhibition, hits give high values
In short: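 Yeast cells were exposed to test compounds, and growth inhibition was measured relative to vehicle-treated controls.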

[13] = NCI Yeast Anticancer Drug Screen. Data for the mlh1 strain (AID 171);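 also: 0% = growth of vehicle-treated control cultures of the same strain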; conditions: S. cerevisiae mlh1 strain growth inhibition, hits give high values
In short: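 Yeast carrying a defined genetic alteration in DNA damage repair or cell cycle control were exposed to test compounds. Growth inhibition was measured relative to vehicle-treated controls.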

[14] = NCI Yeast Anticancer Drug Screen. Data for the sgs1 strain (AID 173);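 also: 0% = growth of vehicle-only control cultures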; conditions: S. cerevisiae sgs1 mutant, hits give high values
In short: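 Yeast mutant strains carrying defined defects in DNA damage repair or cell cycle control were exposed to test compounds. Growth inhibition was scored against vehicle-treated controls.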

[15] = NCI Yeast Anticancer Drug Screen. Data for the mlh1 rad18 strain (AID 175); conditions: S. cerevisiae mlh1 rad18 strain growth inhibition, hits give high values
In short: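 Growth inhibition of the yeast strain was measured after compound exposure and expressed relative to vehicle-treated controls. The strain carries defined defects in DNA damage repair.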

[16] = NCI Yeast Anticancer Drug Screen. Data for the rad18 strain (AID 177); conditions: S. cerevisiae rad18 mutant growth inhibition, hits give high values
In short: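 Yeast carrying a defined DNA damage repair alteration were exposed to compounds. Growth inhibition was expressed relative to vehicle-treated controls.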

[17] = at 5.0 µM (retest, dose inferred, filed as 0.5)
[18] = at 50.0 µM (retest, dose inferred, filed as 5.0)

Measured: growth inhibition

CCCCCCNCCCNc1c2ccccc2nc2cccc([N+](=O)[O-])c12
inactive: [1]; at 1.2 µM 43% | [2]; at 1.2 µM -2% | [2]; at 3.7 µM 0% | [2]; at 11.0 µM 8% | [2]; at 33.0 µM 59% | [3]; at 1.2 µM -1% | [3]; at 3.7 µM 5% | [3]; at 11.0 µM 26% | [3]; at 33.0 µM 67% | [4]; at 1.2 µM -4% | [4]; at 3.7 µM -4% | [4]; at 11.0 µM 11% | [5]; at 1.2 µM 24% | [5]; at 3.7 µM 64% | [5]; [17] 69% | [6]; at 1.2 µM 4% | [6]; at 3.7 µM 40% | [6]; [17] 15% | [7]; at 1.2 µM 23% | [9]; at 1.2 µM -6% | [9]; at 3.7 µM -6% | [9]; at 11.0 µM -5% | [9]; at 33.0 µM 29% | [11]; at 1.2 µM -10% | [11]; at 3.7 µM -16% | [11]; [17] -42% | [11]; at 11.0 µM -12% | [11]; at 33.0 µM 15% | [11]; at 50.0 µM 43.9% | [12]; at 1.2 µM -1% | [12]; at 3.7 µM 0% | [12]; at 11.0 µM 5% | [12]; at 33.0 µM 31% | [13]; at 1.2 µM 2% | [13]; at 3.7 µM 9% | [13]; at 11.0 µM 35% | [14]; at 1.2 µM 62%
active: [1]; at 3.7 µM 80% | [1]; at 11.0 µM 92% | [1]; at 33.0 µM 95% | [1]; at 100.0 µM 95% | [2]; at 100.0 µM 92% | [3]; at 100.0 µM 94% | [4]; at 33.0 µM 78% | [4]; at 100.0 µM 94% | [5]; at 11.0 µM 90% | [5]; at 33.0 µM 94% | [5]; [18] 98% | [5]; at 50.0 µM 83.3% | [5]; at 100.0 µM 96% | [6]; at 11.0 µM 94% | [6]; at 33.0 µM 97% | [6]; [18] 99% | [6]; at 50.0 µM 88.1% | [6]; at 100.0 µM 97% | [7]; at 3.7 µM 86% | [7]; at 11.0 µM 98% | [7]; at 33.0 µM 98% | [7]; at 100.0 µM 97% | [8]; [17] 84% | [8]; [18] 97% | [8]; at 50.0 µM 74.3% | [9]; at 100.0 µM 93% | [10]; [17] 80% | [10]; [18] 99% | [10]; at 50.0 µM 85.4% | [11]; [18] 98% | [11]; at 100.0 µM 98% | [12]; at 100.0 µM 96% | [13]; at 33.0 µM 89% | [13]; at 100.0 µM 94% | [14]; at 3.7 µM 80% | [14]; at 11.0 µM 90% | [14]; at 33.0 µM 93% | [14]; at 100.0 µM 95% | [15]; [17] 76% | [15]; [18] 98% | [15]; at 50.0 µM 78.5% | [16]; at 1.2 µM 93% | [16]; at 3.7 µM 95% | [16]; at 11.0 µM 96% | [16]; at 33.0 µM 96% | [16]; at 100.0 µM 95%

CC(C)OC(=O)NNc1cc(Cl)ccc1Cl
active: [3]; at 33.0 µM 72% | [3]; at 100.0 µM 88% | [4]; at 100.0 µM 88% | [5]; at 100.0 µM 87% | [6]; at 100.0 µM 77% | [7]; at 100.0 µM 99% | [11]; at 50.0 µM 99% | [15]; [18] 89% | [15]; at 50.0 µM 75.2%
inactive: [1]; at 1.2 µM 0% | [1]; at 3.7 µM 18% | [1]; at 11.0 µM 41% | [1]; at 33.0 µM 38% | [1]; at 100.0 µM 66% | [2]; at 1.2 µM -2% | [2]; at 3.7 µM 5% | [2]; at 11.0 µM 29% | [2]; at 33.0 µM 34% | [2]; at 100.0 µM 31% | [3]; at 1.2 µM 20% | [3]; at 3.7 µM 27% | [3]; at 11.0 µM 60% | [4]; at 1.2 µM -4% | [4]; at 3.7 µM 2% | [4]; at 11.0 µM 19% | [4]; at 33.0 µM 21% | [5]; at 1.2 µM -3% | [5]; at 3.7 µM 22% | [5]; [17] 19% | [5]; at 11.0 µM 41% | [5]; at 33.0 µM 36% | [5]; [18] 44% | [5]; at 50.0 µM 38% | [6]; at 1.2 µM -4% | [6]; at 3.7 µM 8% | [6]; [17] 9% | [6]; at 11.0 µM 34% | [6]; at 33.0 µM 33% | [6]; [18] 20% | [6]; at 50.0 µM 36.4% | [7]; at 1.2 µM -4% | [7]; at 3.7 µM 3% | [7]; at 11.0 µM 20% | [7]; at 33.0 µM 48% | [8]; [17] 17% | [8]; [18] 48% | [8]; at 50.0 µM 44.2% | [9]; at 1.2 µM -1% | [9]; at 3.7 µM 4% | [9]; at 11.0 µM 29% | [9]; at 33.0 µM 50% | [9]; at 100.0 µM 59% | [10]; [17] 4% | [10]; [18] 21% | [10]; at 50.0 µM 26% | [11]; at 1.2 µM 4% | [11]; at 3.7 µM -1% | [11]; [17] 32% | [11]; at 11.0 µM 19% | [11]; at 33.0 µM 39% | [11]; [18] 60% | [11]; at 100.0 µM 47% | [12]; at 1.2 µM 3% | [12]; at 3.7 µM 4% | [12]; at 11.0 µM 23% | [12]; at 33.0 µM 29% | [12]; at 100.0 µM 35% | [13]; at 1.2 µM -1% | [13]; at 3.7 µM 8% | [13]; at 11.0 µM 41% | [13]; at 33.0 µM 50% | [13]; at 100.0 µM 58% | [14]; at 1.2 µM 0% | [14]; at 3.7 µM 10% | [14]; at 11.0 µM 44% | [14]; at 33.0 µM 44% | [14]; at 100.0 µM 54% | [15]; [17] 57%

— PubChem BioAssay (NCI)
